# Measured values published in PubChem BioAssay (NCATS).
# Records with an inconclusive call do not appear. A number with no mark means an inactive call. The source made the active and inactive calls. The call rests on the fitted dose curve; in most records, active means well fitted cell-killing curve with a large enough effect; inconclusive means small, poorly fitted or top-dose-only effect, or effect the other way; inactive means no such curve, though single readings can be large or run the other way.
# Experiment: Quantitative High-Throughput drug screen in 47 multiple myeloma cell lines against the NCATS MIPE library collection: KMS28BM_JCRB cell viability assay (AID 1919874); further: nearly all actives have a fitted effect of over 35% in size
# Conditions: CellTiter-Glo ATP, 48 h; series mostly up to 45.8 µM; viability, % of control: at the top concentration
# Procedure, shortened: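 MIPE 4.0 approved/investigational drugs; 500 cells/well; 48 h 37 °C humidified 5% CO2; CTG luminescence readout; DMSO = 100%, media = 0% viability.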
# Potency means the concentration at half of the fitted maximal effect.
SMILES,Potency,"viability, % of control"
N#Cc1ccc(C(c2ccc(C#N)cc2)n2cncn2)cc1,5.9 µM (active),–
CN(C)c1ccc(C2Nc3ccc4ccccc4c3C3=C2C(=O)CC(C)(C)C3)cc1Br (stereo not given),–,107%
Nc1cccc(S(=O)(=O)N2CCCN(S(=O)(=O)c3ccc4c(c3)OCCO4)CC2)c1,–,101%
N#CC[C@H](C1CCCC1)n1cc(-c2ncnc3[nH]ccc23)cn1,20.9 µM (active),–
S=C(NCc1ccc2c(c1)OCO2)N1CCN(c2ncnc3c2oc2ccccc23)CC1,1.36 µM (active),–
O=c1ncn2nc(Sc3ccc(F)cc3F)ccc2c1-c1c(Cl)cccc1Cl,–,89.9%
CNC(=O)c1ccc(C)c(-n2c(C)cc(OCc3ccc(F)cc3F)c(Br)c2=O)c1,–,94%
Cn1c(=O)c(F)c(Nc2ccc(I)cc2F)c2c(=O)n(C[C@@H](O)CO)cnc21,–,109%
OC[C@H](Cc1ccccc1)Nc1nc(Oc2ccc3c(c2)CCC3)nc2c1ncn2Cc1ccc(-c2ccccc2)cc1,–,101%
CCCC(CCC)C(=O)O,–,111%
CN(C)C(=O)c1ccc(S(=O)(=O)c2ccc(NC(=O)[C@@](C)(O)C(F)(F)F)c(Cl)c2)cc1,–,102%
COCC(=O)NCC=Cc1ccc2ncnc(Nc3ccc(Oc4ccc(C)nc4)c(C)c3)c2c1,29.6 µM (active),–
COc1ccc(-c2ccc3c(N4CCOC[C@H]4C)nc(N4CCOC[C@H]4C)nc3n2)cc1CO,0.0083 µM (active),–
CCCc1nc2c(C)cc(-c3nc4ccccc4n3C)cc2n1Cc1ccc(-c2ccccc2C(=O)O)cc1,–,132%
Cc1ccccc1C(C(=O)NC1CCCC1)N(C(=O)Cn1cnc2ccccc21)c1cccc(F)c1 (stereo not given),–,96.6%
O=C1CCC(N2C(=O)c3ccccc3C2=O)C(=O)N1 (stereo not given),–,99%
CC(C)(Sc1ccc(CCN(CCCCC2CCCCC2)C(=O)NC2CCCCC2)cc1)C(=O)O,–,111%
Cc1cnc(Nc2ccc(OCCN3CCCC3)cc2)nc1Nc1cccc(S(=O)(=O)NC(C)(C)C)c1,0.935 µM (active),–
Clc1cccc(Cl)c1NC1=NCCN1,–,120%
COc1ccc(-c2ccc3c(N4CCOCC4)nc(N4C[C@@H](C)O[C@@H](C)C4)nc3n2)cc1CO,1.32 µM (active),–

SMILES,Potency,"viability, % of control"
Cc1ccccc1C(OCCN(C)C)c1ccccc1 (stereo not given),7.43 µM (active),–
CCc1ccc(CCOc2ccc(CC3SC(=O)NC3=O)cc2)nc1 (stereo not given),–,118%
CS(=O)(=O)Oc1ccc2c(NC(N)=O)c(C(=O)c3ccc(Cl)cc3Cl)oc2c1,2.35 µM (active),–
Cc1cccc(-c2nn(C(=S)Nc3ccccc3)cc2-c2ccnc3ccccc23)n1,–,93.8%
CCCn1c(=O)c2[nH]c(C34CC5CC3C[C@@H](C5)C4)nc2n(CCC)c1=O,–,124%
Cc1csc(NC(=O)c2sc3nc4c(c(C(F)(F)F)c3c2N)CCC4)n1,26.4 µM (active),–
CC1(C)SCCN(S(=O)(=O)c2ccc(OCC#CCO)cc2)[C@@H]1C(=O)NO,–,88.9%
O=C(c1cc(Cc2n[nH]c(=O)c3ccccc23)ccc1F)N1CCN(C(=O)C2CC2)CC1,–,132%
Cc1cnc(NC(=O)C2=C(O)c3ccccc3S(=O)(=O)N2C)s1,–,114%
COc1ccc(CC2=NN3C([C@@H](CCc4ccccc4)[C@@H](C)O)=NC(C)C3C(=O)N2)cc1OC (stereo not given in full),–,117%
C1COC(NC(C2CC2)C2CC2)=N1,–,99.2%
Cn1cnc([N+](=O)[O-])c1Sc1ncnc2nc[nH]c12,5.9 µM (active),–
NC(=O)c1cnccn1,–,119%
Cc1cc2c(C(C)C)c(O)c(O)c(C=O)c2c(O)c1-c1c(C)cc2c(C(C)C)c(O)c(O)c(C=O)c2c1O,10.5 µM (active),–
Cc1[nH]c(=O)c(C#N)cc1-c1ccc2nccn2c1,–,74.9%
Fc1ccc(Cl)cc1-c1nc(Nc2ccncc2)c2nccnc2n1,–,90.7%
CC1(C)CNc2cc(NC(=O)c3cccnc3NCc3ccncc3)ccc21,–,89.7%
CCN(CC)CCCC(C)Nc1nc(C)cc(Nc2ccc3nc(C)cc(N)c3c2)n1 (stereo not given),–,112%
CC(C=CC1=C(C)CCCC1(C)C)=CC=CC(C)=CC(=O)O,–,113%
C#Cc1cccc(Nc2ncnc3cc(OCCOC)c(OCCOC)cc23)c1,0.833 µM (active),–
